# Measurements reported in the supplement of paper PMC8387472.
# ± gives the standard deviation of the averaged measurements.
# Tested on: mESC LDLR-Dup GFP reporter (SpCas9 MH-deletion repair)
# Test: fraction of GFP+ cells relative to DMSO control (fold change); higher = more MH-deletion repair to in-frame LDLR (or more editing)
# Details: 2 µM; 7 days post-transfection
row,Compound,fraction of GFP+ cells
1,C=C1C(=O)O[C@H]2[C@H]1CC/C(C)=C/CC[C@@]1(C)O[C@@H]21 [(-)-Parthenolide],0.606 ± 0.018
2,COc1ccc(-c2oc3c(CC=C(C)C)c(O[C@@H]4O[C@H](CO)[C@@H](O)[C@H](O)[C@H]4O)cc(O)c3c(=O)c2O[C@@H]2O[C@@H](C)[C@H](O)[C@@H](O)[C@H]2O)cc1 [Icariin],1.26 ± 0.2
3,COc1nc(OCc2cccc(-c3ccccc3)c2C)ccc1CNCCNC(C)=O [bms202 (PD-1/PD-L1 inhibitor 2],1.04 ± 0.3
